# Results published in PubChem BioAssay (NCATS).
# A number with no mark means an inactive call. Inconclusive results are not listed. Activity calls are given as the source filed them. Unless noted, the call rests on the fitted dose curve; in most records, active means well fitted curve in the direction sought with a large enough effect; inconclusive means small, poorly fitted or top-dose-only effect, or another doubt; inactive means no such curve, though single readings can be large; an effect the other way counts as inactive or inconclusive.
# What was measured:
# [1] = AP1 Signaling Pathway (AID 357; active means well fitted curve in either direction with a large enough effect, not every such curve was filed as active;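 further: ME-180 reporter cells stimulated with EGF at its EC50 level; on the % scale 0 is the no-effect control and ±100 the full control effect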); conditions: ME-180 AP-1-bla reporter, EGF-induced, beta-lactamase ratio, 5 h; at 7.69 µM (top of the series) unless noted
# How it was run: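 AP-1-bla ME-180 cells, Opti-MEM + 0.5% dialyzed FBS, plated overnight 37 °C. Cpd titration + EC50 EGF, 5 h 37 °C. CCF4 2.5 h RT; ex 405, em 460/530 ratio → %activity, AC50.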
# [2] = NFAT Signaling Pathway (AID 444; active means well fitted curve in either direction with a large enough effect, not every such curve was filed as active;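 further: carbachol stimulus at about its EC50 of 1 µM final; on the % scale 0 is the no-effect control and ±100 the full control effect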); conditions: Jurkat NFAT-bla M1, carbachol, beta-lactamase ratio, 5 h; at 7.69 µM (top of the series) unless noted
# How it was run: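 Jurkat cells carrying an NFAT-driven β-lactamase reporter and co-transfected muscarinic M1 receptor were treated with compound plus carbachol (1 uM final, an EC50 level) for 5 h at 37 °C. CCF4 loading followed for 1 h at RT; 460/530 nm ratio gave %activity.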
# [3] = Stat Signaling Pathway (AID 446; active means well fitted curve in either direction with a large enough effect, not every such curve was filed as active;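 further: ME-180 cervical cancer cells given 40 pM IL-6 alongside compound; SIE-controlled beta-lactamase reporter measured as 460/530 nm FRET emission ratio; on the % scale 0 is the no-effect control and ±100 the full control effect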)
# How it was run: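 Compound effects on IL-6-induced STAT reporter activity were measured in ME-180 cells. After overnight culture, cells were co-treated with 40 pM IL-6 for 5 hrs before beta-lactamase substrate loading at room temperature.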
# [4] = molecular target: Glucocorticoid receptor (Homo sapiens) (UniProt P04150); test: GR-GFP Redistribution (AID 450;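 active means compounds whose dose series gives a full or clear partial fitted curve of increased nuclear translocation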; further: potency means the concentration at half of the fitted maximal effect); conditions: U2OS GR-GFP nuclear translocation, laser cytometry, 2 h
# [5] = molecular target: Glucocorticoid receptor (Homo sapiens) (UniProt P04150); test: GR-EFC Redistribution (AID 451; calls by dose curve; further: potency means the concentration at half of the fitted maximal effect); conditions: CHO-K1 GR-EFC translocation, beta-gal luminescence, 2 h
# How it was run: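 CHO-K1 cells stably expressing nuclear-localized β-gal enzyme acceptor and GR fused C-terminally to the enzyme donor fragment; ligand-driven nuclear translocation restores β-gal by complementation. Compounds titrated up to 46 uM final, 2 h at 37 °C; luminescence read.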
# [6] = molecular target: Mitogen-activated protein kinase 10 (Mus musculus) (UniProt Q61831); test: JNK3 AlphaScreen Assay (AID 530; active means well fitted curve in either direction with a large enough effect, not every such curve was filed as active;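 further: kinase came from lysate of stimulated human HepG2 cells; signal reports phosphorylation of biotinylated GST-cJun 1-79 at Ser73 with 10 µM ATP; on the % scale 0 is the no-effect control and ±100 the full control effect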)
# How it was run: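 Biotinylated GST-cJun(1-79) served as substrate for JNK3 in HepG2 lysates stimulated with IL-1beta and TNF-alpha. ATP was 10 uM final, pH 7.6. Ser73 phosphorylation was quantified by AlphaScreen (680 nm excitation).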
# [7] = qHTS Assay for Identification of Small Molecule Agonists for Hypoxia Response Element Signaling Pathway (AID 914; active means well fitted activation curve with a large enough effect in the signal ratio, with a control signal flat, not every such curve was filed as active; the % refers to the signal ratio; further: potency means the concentration at half of the fitted maximal effect; on activation: % of control where 0% means no effect); conditions: ME-180 (cervical carcinoma) HRE-bla reporter, beta-lactamase ratio, CoCl2, 17 h; activation: active compounds read high
# How it was run: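 AC50 values come from titration-series %Activity, taken as the 460/530nm ratio of CCF4 fluorescence (excitation 405nm). CellSensor HRE-bla ME-180 cells were treated 17 hours at 37 C with compound plus an EC50 level of CoCl2.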
# [8] = molecular target: Dual specificity protein kinase CLK4 (Homo sapiens) (UniProt Q9HAZ1); test: qHTS Assay for Inhibitors of CDC-like Kinase 4 (Kinase-Glo Assay) (AID 1770); further: nearly all actives have a fitted effect of over 65% in size; further: potency means the concentration at half of the fitted maximal effect
# How it was run: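 Inhibition was judged from remaining ATP, measured by Ultra-Glo luciferase bioluminescence after Clk4 (25 nM) had acted on RS peptide at 1 uM ATP for 4.5 hours, room temperature.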
# [9] = molecular target: Dual specificity protein kinase CLK4 (Homo sapiens) (UniProt Q9HAZ1); test: qHTS Assay for Inhibitors of CDC-like Kinase 4 (ADP-Glo Assay) (AID 1771); further: nearly all actives have a fitted effect of over 70% in size; further: potency means the concentration at half of the fitted maximal effect
# How it was run: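 In this ADP-Glo format, 1 uM ATP and 100 uM RS peptide served as substrates for 25 nM Clk4 in Mg2+/EGTA/DTT/Triton buffer; reactions ran 1 hr at room temperature before luminescent ADP quantification.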
# [10] = molecular target: Dual specificity protein kinase CLK4 (Homo sapiens) (UniProt Q9HAZ1); test: qHTS Assay for Inhibitors of CDC-like Kinase 4 (ADP-FP Assay) (AID 1795); further: nearly all actives have a fitted effect of over 60% in size; further: potency means the concentration at half of the fitted maximal effect
# How it was run: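 Inhibition of ADP formation by 6.25 nM Clk4 is measured using 1 uM ATP and 100 uM RS repeat peptide over one hour. Produced ADP displaces a fluorescent tracer from antibody, lowering polarization.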
# [11] = molecular target: Ubiquitin carboxyl-terminal hydrolase 1 (Homo sapiens) (UniProt O94782); test: Inhibitors of USP1/UAF1: Pilot qHTS (AID 504865);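 further: rhodamine fluorescence freed from ubiquitin-rhodamine substrate followed over time; top concentration of the series differs between compounds; on the % scale 0 is the no-effect control and ±100 the full control effect; nearly all actives have a fitted effect of over 35% in size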
# How it was run: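 Kinetic fluorescence assay: 1nM USP1/UAF1, 15 min compound preincubation, then 150nM Ub-Rho; 480/540 nm.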
# [12] = molecular target: Lysosomal acid glucosylceramidase (Homo sapiens) (UniProt P04062); test: Glucocerebrosidase-p2 (AID 348; in the data active means potency below about 10 µM; further: potency means the concentration at half of the fitted maximal effect); conditions: purified GBA, blue fluorogenic substrate, 40 min
# How it was run: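 Normal human glucocerebrosidase (0.2 nM) with blue fluorogenic substrate (80 uM final) in citrate/phosphate pH 5.9 with 10mM sodium taurocholate, 0.01% tween-20; 40 min RT, NaOH/glycine stop; fluorescence Ex 365/Em 440; AC50 from a titration from 0.6 nM upwards.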
# [13] = molecular target: Cytochrome P450 3A4 (Homo sapiens) (UniProt P08684); test: qHTS Assay for Inhibitors and Substrates of Cytochrome P450 3A4 (AID 884); further: potency means the concentration at half of the fitted maximal effect; nearly all actives have a fitted effect of over 50% in size
# How it was run: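 Luminescent readout of luciferin produced by CYP3A4 (20 nM) dealkylation of Luciferin-PPXE, 25 uM (its KM). NADPH-driven reaction ran 60 min at RT after 10 min compound preincubation; data scaled to 57 uM ketoconazole as 100% inhibition.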
# [14] = molecular target: Cytochrome P450 3A4 (Homo sapiens) (UniProt P08684); test: qHTS Assay for Activators of Cytochrome P450 3A4 (AID 885); further: nearly all actives have a fitted effect of over 65% in size
# How it was run: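 CYP3A4 activity: Luciferin-PPXE O-dealkylation, 25uM substrate, 200mM KPO4, RT throughout. Read-out is luciferase luminescence; higher values reflect activation.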
# [15] = molecular target: Cytochrome P450 2D6 (Homo sapiens) (UniProt P10635); test: qHTS Assay for Inhibitors and Substrates of Cytochrome P450 2D6 (AID 891); further: potency means the concentration at half of the fitted maximal effect; nearly all actives have a fitted effect of over 60% in size
# How it was run: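 Luminescent read-out of luciferin formed by 5 nM human CYP2D6 demethylating 30 uM Luciferin-ME EGE (Km level) over 60 min at room temperature after NADPH regeneration addition. Data normalized to full inhibition by 1.43 uM quinidine.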
# [16] = molecular target: Cytochrome P450 1A2 (Homo sapiens) (UniProt P05177); test: p450-cyp1a2 (AID 410; calls by dose curve; further: potency means the concentration at half of the fitted maximal effect)
# How it was run: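 Read-out is luminescence from luciferin produced by CYP1A2 demethylation of Luciferin-ME (100uM, at Km). Detection reagent stopped the 60 min NADPH-dependent reaction; signals were normalized to 57 uM furafylline.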
# [17] = molecular target: 3',5'-cyclic-AMP phosphodiesterase 4B (Homo sapiens) (UniProt Q07343); test: qHTS Assay for Inhibitors of PDE-IV (AID 607; active means well fitted activation curve with a large enough effect in the main read-out, with a control signal flat, not every such curve was filed as active; further: % of control where 0% means no effect)
# How it was run: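 ACTOne HEK293 cells carry a modified cAMP-gated CNG channel and express endogenous PDE4; plated 1000 cells/well, compounds up to 22.9 uM final. Membrane-potential dye fluorescence (ex 535/em 590) was read; parental cells received 10 uM forskolin + 100 uM RO 20-1724.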
# [18] = molecular target: Cytochrome P450 2C9 (Homo sapiens) (UniProt P11712); test: qHTS Assay for Inhibitors and Substrates of Cytochrome P450 2C9 (AID 883); further: potency means the concentration at half of the fitted maximal effect; nearly all actives have a fitted effect of over 60% in size
# How it was run: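 Human CYP2C9 (10nM) hydroxylated Luciferin-H (100uM, at its KM) to luciferin in 25mM KPO4. Compound was preincubated 10 min at 37C, then NADPH regeneration started a 60 min reaction at 37C. Luminescence was read after detection reagent, normalized to 57uM sulphaphenazole.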
# [19] = molecular target: Cytochrome P450 2C19 (Homo sapiens) (UniProt P33261); test: qHTS Assay for Inhibitors and Substrates of Cytochrome P450 2C19 (AID 899); further: potency means the concentration at half of the fitted maximal effect; nearly all actives have a fitted effect of over 60% in size
# How it was run: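 Human CYP2C19 (5nM) with Luciferin-H EGE at 10uM (its KM) in 50mM KPO4 was preincubated with compound for 10 min at 37C. NADPH regeneration started a 60 min 37C reaction. Luciferin was read by luminescence, normalized to 57uM ketoconazole.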
# Glucocorticoid receptor (Homo sapiens), sequence (P04150 whole entry, looked up, the tested form may be a part): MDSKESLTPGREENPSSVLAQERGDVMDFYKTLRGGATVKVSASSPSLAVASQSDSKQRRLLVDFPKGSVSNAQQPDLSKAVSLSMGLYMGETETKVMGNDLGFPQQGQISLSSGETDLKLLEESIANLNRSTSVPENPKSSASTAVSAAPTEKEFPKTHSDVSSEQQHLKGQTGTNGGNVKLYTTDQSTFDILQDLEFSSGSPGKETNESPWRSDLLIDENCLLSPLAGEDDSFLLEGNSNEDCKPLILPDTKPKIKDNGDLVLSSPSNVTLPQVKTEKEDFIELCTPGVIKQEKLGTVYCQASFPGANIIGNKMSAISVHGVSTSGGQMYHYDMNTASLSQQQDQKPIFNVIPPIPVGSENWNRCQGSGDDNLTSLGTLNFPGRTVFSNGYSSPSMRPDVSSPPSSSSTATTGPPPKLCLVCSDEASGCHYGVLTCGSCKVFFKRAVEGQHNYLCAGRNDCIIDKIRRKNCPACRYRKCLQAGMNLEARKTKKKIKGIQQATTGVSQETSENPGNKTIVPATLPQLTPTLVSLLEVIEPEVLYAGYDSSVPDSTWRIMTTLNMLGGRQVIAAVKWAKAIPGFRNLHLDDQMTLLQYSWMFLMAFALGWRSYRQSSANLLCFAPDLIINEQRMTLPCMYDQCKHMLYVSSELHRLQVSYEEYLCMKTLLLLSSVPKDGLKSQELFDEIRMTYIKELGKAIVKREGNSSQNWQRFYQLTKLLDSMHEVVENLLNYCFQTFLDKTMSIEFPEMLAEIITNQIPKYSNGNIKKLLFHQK
# Cytochrome P450 1A2 (Homo sapiens), sequence (P05177 whole entry, looked up): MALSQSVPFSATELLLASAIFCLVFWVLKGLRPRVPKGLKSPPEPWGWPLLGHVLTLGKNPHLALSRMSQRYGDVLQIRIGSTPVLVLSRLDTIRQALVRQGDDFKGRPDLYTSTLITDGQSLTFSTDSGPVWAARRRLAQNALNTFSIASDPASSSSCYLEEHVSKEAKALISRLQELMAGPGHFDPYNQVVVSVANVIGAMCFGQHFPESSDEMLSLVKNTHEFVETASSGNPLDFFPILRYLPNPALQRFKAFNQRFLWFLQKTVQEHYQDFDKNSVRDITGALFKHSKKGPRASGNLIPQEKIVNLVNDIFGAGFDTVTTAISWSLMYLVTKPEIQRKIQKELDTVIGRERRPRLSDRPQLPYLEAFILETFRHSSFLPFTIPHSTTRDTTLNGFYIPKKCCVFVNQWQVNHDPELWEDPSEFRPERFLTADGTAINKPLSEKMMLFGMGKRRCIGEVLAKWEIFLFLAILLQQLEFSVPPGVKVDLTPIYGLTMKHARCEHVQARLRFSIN
# Ubiquitin carboxyl-terminal hydrolase 1 (Homo sapiens), sequence (O94782 whole entry, looked up): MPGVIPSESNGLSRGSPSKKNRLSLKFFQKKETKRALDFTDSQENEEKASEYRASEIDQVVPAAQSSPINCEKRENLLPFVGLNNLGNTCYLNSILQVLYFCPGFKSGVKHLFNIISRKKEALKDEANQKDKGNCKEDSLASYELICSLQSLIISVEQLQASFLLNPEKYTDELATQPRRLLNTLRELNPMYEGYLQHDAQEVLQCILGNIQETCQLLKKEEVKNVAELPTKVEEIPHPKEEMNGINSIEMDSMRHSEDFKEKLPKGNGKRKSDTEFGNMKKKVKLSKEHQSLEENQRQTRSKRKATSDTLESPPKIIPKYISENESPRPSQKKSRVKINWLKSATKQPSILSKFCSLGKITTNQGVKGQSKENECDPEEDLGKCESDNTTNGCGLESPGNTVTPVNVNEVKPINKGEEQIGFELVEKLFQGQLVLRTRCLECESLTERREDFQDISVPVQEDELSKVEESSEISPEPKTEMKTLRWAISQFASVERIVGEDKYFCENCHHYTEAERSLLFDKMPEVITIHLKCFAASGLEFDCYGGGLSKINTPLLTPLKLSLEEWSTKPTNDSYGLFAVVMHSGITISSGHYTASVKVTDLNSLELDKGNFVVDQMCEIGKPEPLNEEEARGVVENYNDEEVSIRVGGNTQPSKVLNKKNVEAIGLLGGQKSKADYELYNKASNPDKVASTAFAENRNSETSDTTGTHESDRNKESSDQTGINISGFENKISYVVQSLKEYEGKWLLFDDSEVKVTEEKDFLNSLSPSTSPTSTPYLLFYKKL
# Lysosomal acid glucosylceramidase (Homo sapiens), sequence (P04062 whole entry, looked up): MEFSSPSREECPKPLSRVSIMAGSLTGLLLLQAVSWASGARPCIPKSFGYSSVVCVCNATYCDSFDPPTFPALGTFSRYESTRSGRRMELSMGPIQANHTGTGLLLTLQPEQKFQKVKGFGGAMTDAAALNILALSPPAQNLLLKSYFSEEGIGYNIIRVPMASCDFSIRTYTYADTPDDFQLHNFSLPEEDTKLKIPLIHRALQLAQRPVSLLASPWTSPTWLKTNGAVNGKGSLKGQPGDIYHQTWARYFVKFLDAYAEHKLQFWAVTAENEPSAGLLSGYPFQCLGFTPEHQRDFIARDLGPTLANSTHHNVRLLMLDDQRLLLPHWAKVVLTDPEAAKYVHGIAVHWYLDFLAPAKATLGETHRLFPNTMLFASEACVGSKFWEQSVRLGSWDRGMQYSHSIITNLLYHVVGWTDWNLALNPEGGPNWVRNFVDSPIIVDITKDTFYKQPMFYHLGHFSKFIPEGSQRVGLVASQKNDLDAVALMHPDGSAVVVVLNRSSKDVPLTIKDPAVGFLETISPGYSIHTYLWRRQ
# Cytochrome P450 3A4 (Homo sapiens), sequence (P08684 whole entry, looked up): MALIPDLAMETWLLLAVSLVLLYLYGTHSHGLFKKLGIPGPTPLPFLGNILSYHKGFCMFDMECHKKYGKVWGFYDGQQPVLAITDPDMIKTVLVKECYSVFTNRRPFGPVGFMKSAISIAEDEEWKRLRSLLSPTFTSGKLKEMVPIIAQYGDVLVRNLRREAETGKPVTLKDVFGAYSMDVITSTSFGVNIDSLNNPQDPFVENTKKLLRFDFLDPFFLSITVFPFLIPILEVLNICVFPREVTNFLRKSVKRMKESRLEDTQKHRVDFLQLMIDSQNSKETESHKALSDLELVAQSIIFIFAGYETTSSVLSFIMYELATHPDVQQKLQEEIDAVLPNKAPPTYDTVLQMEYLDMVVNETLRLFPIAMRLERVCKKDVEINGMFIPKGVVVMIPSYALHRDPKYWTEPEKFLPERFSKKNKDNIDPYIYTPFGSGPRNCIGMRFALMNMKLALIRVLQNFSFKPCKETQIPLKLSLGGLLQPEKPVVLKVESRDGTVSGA
# Dual specificity protein kinase CLK4 (Homo sapiens), sequence (Q9HAZ1 whole entry, looked up): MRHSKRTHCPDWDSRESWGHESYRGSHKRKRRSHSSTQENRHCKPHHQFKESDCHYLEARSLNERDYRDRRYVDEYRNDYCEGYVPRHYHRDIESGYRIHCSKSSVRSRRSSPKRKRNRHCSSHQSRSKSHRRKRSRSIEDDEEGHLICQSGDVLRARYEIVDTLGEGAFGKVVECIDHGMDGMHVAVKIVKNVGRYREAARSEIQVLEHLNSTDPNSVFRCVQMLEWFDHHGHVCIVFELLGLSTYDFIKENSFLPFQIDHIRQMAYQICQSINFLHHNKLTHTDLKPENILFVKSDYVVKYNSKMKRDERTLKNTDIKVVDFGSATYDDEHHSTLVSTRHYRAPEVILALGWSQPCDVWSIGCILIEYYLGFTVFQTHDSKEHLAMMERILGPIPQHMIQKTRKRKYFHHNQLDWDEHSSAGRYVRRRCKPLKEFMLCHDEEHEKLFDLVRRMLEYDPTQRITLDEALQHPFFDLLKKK
# Cytochrome P450 2D6 (Homo sapiens), sequence (P10635 whole entry, looked up): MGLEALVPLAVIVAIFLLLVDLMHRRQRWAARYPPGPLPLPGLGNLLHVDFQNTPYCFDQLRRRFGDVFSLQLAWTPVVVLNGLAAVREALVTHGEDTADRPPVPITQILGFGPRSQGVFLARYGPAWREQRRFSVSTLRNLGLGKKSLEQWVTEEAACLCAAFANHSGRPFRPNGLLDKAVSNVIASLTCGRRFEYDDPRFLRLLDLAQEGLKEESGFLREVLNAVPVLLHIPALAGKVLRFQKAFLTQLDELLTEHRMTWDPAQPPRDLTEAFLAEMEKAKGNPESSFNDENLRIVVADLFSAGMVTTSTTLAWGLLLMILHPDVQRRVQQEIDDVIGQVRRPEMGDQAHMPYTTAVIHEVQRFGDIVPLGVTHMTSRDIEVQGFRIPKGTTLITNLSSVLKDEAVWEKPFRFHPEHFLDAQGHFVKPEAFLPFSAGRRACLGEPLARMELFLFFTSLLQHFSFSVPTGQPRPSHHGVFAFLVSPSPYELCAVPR
# 3',5'-cyclic-AMP phosphodiesterase 4B (Homo sapiens), sequence (Q07343 whole entry, looked up): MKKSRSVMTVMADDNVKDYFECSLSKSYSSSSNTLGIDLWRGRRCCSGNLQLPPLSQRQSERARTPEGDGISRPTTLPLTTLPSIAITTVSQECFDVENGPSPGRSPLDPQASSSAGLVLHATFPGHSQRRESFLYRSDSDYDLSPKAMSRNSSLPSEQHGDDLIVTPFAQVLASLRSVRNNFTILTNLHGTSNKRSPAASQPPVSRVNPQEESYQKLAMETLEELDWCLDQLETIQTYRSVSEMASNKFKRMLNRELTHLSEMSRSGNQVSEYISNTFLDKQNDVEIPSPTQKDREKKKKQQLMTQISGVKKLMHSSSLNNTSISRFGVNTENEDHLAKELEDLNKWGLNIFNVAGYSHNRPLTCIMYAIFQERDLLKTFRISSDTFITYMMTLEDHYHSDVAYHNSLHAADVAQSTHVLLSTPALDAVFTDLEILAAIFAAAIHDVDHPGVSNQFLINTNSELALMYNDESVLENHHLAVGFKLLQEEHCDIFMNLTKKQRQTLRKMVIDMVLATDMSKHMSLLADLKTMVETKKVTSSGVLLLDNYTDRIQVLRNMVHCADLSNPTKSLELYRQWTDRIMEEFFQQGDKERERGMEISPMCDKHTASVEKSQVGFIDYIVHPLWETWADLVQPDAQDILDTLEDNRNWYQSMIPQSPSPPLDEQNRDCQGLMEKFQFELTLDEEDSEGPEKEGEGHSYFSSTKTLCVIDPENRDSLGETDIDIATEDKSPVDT
SMILES,"activity change, negative = inhibition [1]","activity change, negative = inhibition [2]",outcome [3],Potency [4],Potency [5],Potency [6],activation [7],Potency [8],Potency [9],Potency [10],Potency [11],Potency [12],Potency [13],outcome [14],Potency [15],Potency [16],Potency [7],Potency [17],Potency [18],Potency [19]
O=c1c(CCc2ccccc2)nc2cnc(N3CCOCC3)nc2n1-c1ccccc1,1.07%,1.96%,inactive,> 9.22 µM,> 46 µM,inactive,-5.71%,inactive,inactive,inactive,inactive,,,,,,,,,
COc1cccc(-c2nc(NC3CC3)c3ccccc3n2)c1,-6.5%,1.07%,inactive,,> 46 µM,inactive,,7.08 µM (active),7.08 µM (active),2.82 µM (active),,2.73 µM (active),1.26 µM (active),inactive,7.94 µM (active),,,,,
CN(C)c1ncc2nc(-c3ccccc3)c(=O)n(C)c2n1,,,,> 9.22 µM,> 46 µM,,,inactive,inactive,inactive,inactive,> 11.4 µM,,,,1 µM (active),2.51 µM (active),,,
Cc1cccc(CNc2ncncc2-c2ccccc2C)c1,-10%,-10.9%,inactive,> 46 µM,> 46 µM,inactive,,inactive,inactive,inactive,inactive,,0.398 µM (active),inactive,3.98 µM (active),2.51 µM (active),,,,
COc1ccc(-c2nc3cnc(Oc4cccc(Cl)c4)nc3n(C[C@H]3CCCO3)c2=O)cc1,-13.7%,,,> 9.22 µM,> 46 µM,,,inactive,inactive,inactive,inactive,,,inactive,,5.01 µM (active),,inactive,5.01 µM (active),
COc1cccc(-c2ccc3ncnc(Nc4ccccc4)c3c2)c1,,,inactive,> 46 µM,> 46 µM,inactive,,2 µM (active),2.82 µM (active),0.282 µM (active),inactive,> 11.4 µM,,inactive,,1 µM (active),,,,0.501 µM (active)
CN(C)c1ncc2nc(CCc3ccccc3)c(=O)n(CCc3ccccc3)c2n1,-11.1%,-22.4%,inactive,> 9.22 µM,> 46 µM,,21.3%,inactive,inactive,,inactive,> 11.4 µM,6.31 µM (active),inactive,,6.31 µM (active),,,,
